Measurements reported in PubChem BioAssay (Tox21).
A number with no mark means an inactive call. Records with an inconclusive call do not appear. Entries that show only a call come without a potency. The source made the active and inactive calls. Calls come from the whole dose curve; as a rule, active = well fitted curve in the direction sought with a large enough effect in the repeat runs; inconclusive = weak or mixed curves; inactive = no such curve, though single readings can be large; an effect the other way counts as inactive or inconclusive.

Assays:
[1] = Human pregnane X receptor (PXR) small molecule agonists, qHTS cell viability counter screen (AID 1346977); note: nearly all actives have a fitted effect of over 50% in size
How it was run: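 Fluorescence read-out (CellTiter-Fluor) of viability in PXR-Luc HepG2 cells, multiplexed with the luciferase agonist read. Compounds in DMSO added after 5hr plating; 24hr total exposure at 37C, 5% CO2.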

[2] = Caspase-3/7 induction in HepG2 cells by small molecules, qHTS assay (AID 1346978); note: nearly all actives have a fitted effect of over 15% in size
How it was run: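 Wild-type HepG2 cells (2,000/well) were settled 5 h at 37 C, 5% CO2, then exposed to compounds in DMSO for 17 h. Caspase-3/7 activity was read by luminescence 30 min after adding Caspase-Glo 3/7 reagent at room temperature.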

[3] = Caspase-3/7 induction in CHO-K1 cells by small molecules, qHTS cell viability counter screen (AID 1346979); note: nearly all actives have a fitted effect of over 35% in size
How it was run: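 CHO-K1 wt, 1,500 cells/well; 5hr pre-incubation 37C/5% CO2; compound pin transfer (DMSO); 16hr exposure; CellTiter-Fluor added, 1hr, fluorescence read.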

[4] = Caspase-3/7 induction in CHO-K1 cells by small molecules, qHTS assay (AID 1346980); note: nearly all actives have a fitted effect of over 15% in size
How it was run: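 Wild-type cells were seeded at 1,500 per well and settled 5 hr at 37 C, 5% CO2, then exposed to DMSO-dissolved compounds for 17 hr. Caspase-Glo 3/7 reagent was added, and luminescence was read after 30min at room temperature.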

[5] = Caspase-3/7 induction in HepG2 cells by small molecules, qHTS cell viability counter screen (AID 1346981); note: series mostly up to about 92 µM; nearly all actives have a fitted effect of over 30% in size
How it was run: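 Fluorescence read-out of live-cell protease activity (CellTiter-Fluor) after 1 hr with reagent. This was measured in the same wells as the caspase-3/7 luminescence, on HepG2 cells exposed to DMSO-dissolved compounds for 16 hr at 37 C.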

[6] = target: Voltage-gated inwardly rectifying potassium channel KCNH2 (Homo sapiens) (UniProt Q12809); assay: Human Ether-a-go-go-Related Gene (hERG) channel small molecule antagonists: fluorescence cell-based qHTS assay (AID 1671200);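 note: hERG-expressing U2OS cells given a thallium stimulus after FluxOR II dye loading; series mostly up to about 77 µM; nearly all actives have a fitted effect of over 50% in size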
Voltage-gated inwardly rectifying potassium channel KCNH2 (Homo sapiens), sequence (Q12809 whole entry, looked up): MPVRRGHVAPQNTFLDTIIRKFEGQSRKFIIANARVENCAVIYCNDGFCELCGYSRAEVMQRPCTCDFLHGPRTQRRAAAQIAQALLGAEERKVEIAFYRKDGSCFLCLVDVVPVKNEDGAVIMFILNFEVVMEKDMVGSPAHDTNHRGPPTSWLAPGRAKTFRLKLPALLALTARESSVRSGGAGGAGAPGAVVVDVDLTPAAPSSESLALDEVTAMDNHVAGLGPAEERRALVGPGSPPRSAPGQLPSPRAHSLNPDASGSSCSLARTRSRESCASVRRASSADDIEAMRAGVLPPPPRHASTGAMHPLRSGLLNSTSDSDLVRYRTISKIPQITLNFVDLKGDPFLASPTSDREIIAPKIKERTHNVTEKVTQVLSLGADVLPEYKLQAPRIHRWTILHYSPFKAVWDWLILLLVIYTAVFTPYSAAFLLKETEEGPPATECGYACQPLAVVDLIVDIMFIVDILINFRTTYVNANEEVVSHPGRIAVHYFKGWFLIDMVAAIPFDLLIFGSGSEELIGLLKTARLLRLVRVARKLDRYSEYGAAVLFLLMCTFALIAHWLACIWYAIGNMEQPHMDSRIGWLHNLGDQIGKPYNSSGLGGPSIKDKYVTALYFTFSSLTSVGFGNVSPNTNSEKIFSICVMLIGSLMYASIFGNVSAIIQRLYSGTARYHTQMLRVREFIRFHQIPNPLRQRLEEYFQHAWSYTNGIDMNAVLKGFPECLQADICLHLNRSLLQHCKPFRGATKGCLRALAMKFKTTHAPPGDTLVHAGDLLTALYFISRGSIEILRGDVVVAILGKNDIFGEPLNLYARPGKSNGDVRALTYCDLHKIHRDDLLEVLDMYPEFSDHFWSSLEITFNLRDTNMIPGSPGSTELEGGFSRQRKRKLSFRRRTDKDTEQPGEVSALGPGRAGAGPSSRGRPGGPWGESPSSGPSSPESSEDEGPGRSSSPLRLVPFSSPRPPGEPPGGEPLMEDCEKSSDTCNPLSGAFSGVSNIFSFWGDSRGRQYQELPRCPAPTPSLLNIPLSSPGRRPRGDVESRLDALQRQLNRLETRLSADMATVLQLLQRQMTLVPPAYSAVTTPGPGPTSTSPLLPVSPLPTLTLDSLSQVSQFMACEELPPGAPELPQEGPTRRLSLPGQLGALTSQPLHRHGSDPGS
How it was run: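 Read-out: thallium influx as a surrogate for potassium, tracked as fluorescence (480 nm ex/540 nm em) every second for 2 min after Stimulus Buffer addition in dye-loaded hERG-U2OS cells.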

[7] = target: Nuclear receptor subfamily 1 group I member 2 (Homo sapiens) (UniProt O75469); assay: Human pregnane X receptor (PXR) small molecule agonists, qHTS assay (AID 1346982); note: nearly all actives have a fitted effect of over 35% in size; note: potency is the fitted concentration of half-maximal effect
Nuclear receptor subfamily 1 group I member 2 (Homo sapiens), sequence (O75469 whole entry, looked up): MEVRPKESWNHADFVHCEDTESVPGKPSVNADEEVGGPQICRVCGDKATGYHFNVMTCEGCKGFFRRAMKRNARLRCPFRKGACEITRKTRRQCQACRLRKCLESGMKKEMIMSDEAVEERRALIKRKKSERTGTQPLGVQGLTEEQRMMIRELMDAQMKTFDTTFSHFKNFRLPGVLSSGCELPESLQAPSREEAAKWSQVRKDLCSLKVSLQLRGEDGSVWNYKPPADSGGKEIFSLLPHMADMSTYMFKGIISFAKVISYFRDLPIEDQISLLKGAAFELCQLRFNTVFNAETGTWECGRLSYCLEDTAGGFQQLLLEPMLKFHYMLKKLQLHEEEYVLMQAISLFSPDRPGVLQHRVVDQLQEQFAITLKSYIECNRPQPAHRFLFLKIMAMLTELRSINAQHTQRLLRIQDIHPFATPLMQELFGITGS
How it was run: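 HepG2 PXR-Luc reporter line, 5% charcoal-stripped FBS; 5 hr pre-incubation, compound (DMSO) 24 hr at 37 C/5% CO2; ONE-Glo 30 min RT; luminescence read-out.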

[8] = target: Nuclear receptor subfamily 1 group I member 2 (Rattus norvegicus) (UniProt Q9R1A7); assay: Rat pregnane X receptor (rPXR) activation by small molecules, qHTS assay (AID 1346983); conditions: rPXR luciferase reporter cells, One-Glo luminescence, 24 h; active compounds read high; note: nearly all actives have a fitted effect of over 20% in size
Nuclear receptor subfamily 1 group I member 2 (Rattus norvegicus), sequence (Q9R1A7 whole entry, looked up): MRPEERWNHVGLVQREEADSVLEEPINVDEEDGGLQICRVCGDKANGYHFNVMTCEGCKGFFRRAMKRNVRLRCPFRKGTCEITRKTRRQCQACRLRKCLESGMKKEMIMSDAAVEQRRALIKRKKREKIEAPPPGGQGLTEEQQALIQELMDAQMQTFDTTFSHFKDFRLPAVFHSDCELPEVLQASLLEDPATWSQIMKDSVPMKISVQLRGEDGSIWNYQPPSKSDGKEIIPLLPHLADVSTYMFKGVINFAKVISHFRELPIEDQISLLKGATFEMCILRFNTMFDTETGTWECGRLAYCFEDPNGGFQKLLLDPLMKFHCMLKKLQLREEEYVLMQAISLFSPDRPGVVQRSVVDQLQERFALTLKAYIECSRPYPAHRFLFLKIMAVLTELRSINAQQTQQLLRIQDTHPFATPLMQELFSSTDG
How it was run: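 Cell-based rPXR luciferase reporter assay, 2,000 cells per well, rested 5hr at 37 C before compound addition in DMSO, then 24 hr at 37 C. One-Glo reagent was added and luminescence read after 30 min at room temperature.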

[9] = target: Nuclear receptor subfamily 1 group I member 2 (Homo sapiens) (UniProt O75469); assay: CYP3A4 induction through human pregnane X receptor (PXR) by small molecules, qHTS assay (AID 1346984); note: nearly all actives have a fitted effect of over 40% in size
How it was run: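 HepG2-derived DPX-2 line carrying PXR plus a CYP3A4-promoter luciferase reporter; cells plated 5 hr, compound-exposed 24 hr at 37C. CYP3A4 activity probed with 3uM (final) Luciferin-IPA for 3hr, then luciferase read after One-Glo.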

[10] = target: Nuclear receptor subfamily 1 group I member 2 (Homo sapiens) (UniProt O75469); assay: Human pregnane X receptor (PXR) activation by small molecules, qHTS assay (AID 1346985); note: nearly all actives have a fitted effect of over 40% in size; note: potency is the fitted concentration of half-maximal effect
How it was run: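 DPX-2 cells (HepG2 co-transfected with a PXR response element and a CYP3A4-promoter luciferase construct) were seeded at 2,000 per well, rested 5 hr at 37C, then exposed to DMSO-dissolved compounds for 24 hr. Activation was read as luciferase luminescence.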

[11] = target: Cytochrome P450 2C19 (Homo sapiens) (UniProt P33261); assay: Cytochrome P450 Family 2 Subfamily C Member 19 (CYP2C19) small molecule antagonists: luciferase reporter qHTS assay (AID 1671197); note: nearly all actives have a fitted effect of over 65% in size; note: potency is the fitted concentration of half-maximal effect
Cytochrome P450 2C19 (Homo sapiens), sequence (P33261 whole entry, looked up): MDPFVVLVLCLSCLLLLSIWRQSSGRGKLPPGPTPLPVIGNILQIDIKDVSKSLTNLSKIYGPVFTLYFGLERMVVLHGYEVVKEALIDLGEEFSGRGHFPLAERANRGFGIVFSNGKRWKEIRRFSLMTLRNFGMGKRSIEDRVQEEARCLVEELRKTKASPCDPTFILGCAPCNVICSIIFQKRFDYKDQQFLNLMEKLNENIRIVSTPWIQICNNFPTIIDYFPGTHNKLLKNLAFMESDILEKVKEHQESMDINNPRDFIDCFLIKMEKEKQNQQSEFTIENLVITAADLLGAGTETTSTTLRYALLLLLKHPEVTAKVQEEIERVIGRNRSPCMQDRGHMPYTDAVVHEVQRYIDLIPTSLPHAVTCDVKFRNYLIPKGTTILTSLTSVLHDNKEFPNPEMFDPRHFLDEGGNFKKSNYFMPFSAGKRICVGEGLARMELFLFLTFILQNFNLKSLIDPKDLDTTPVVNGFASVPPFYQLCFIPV
How it was run: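 Light output is proportional to CYP2C19 activity: proluciferin substrate is converted to luciferin, then detected by a luciferin detection reagent that also stops the 1 h, 37C NADPH-driven reaction. Ketoconazole serves as positive control.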

[12] = target: Cytochrome P450 2C9 (Homo sapiens) (UniProt P11712); assay: Cytochrome P450 Family 2 Subfamily C Member 9 (CYP2C9) small molecule antagonists: luciferase reporter qHTS assay (AID 1671198); note: nearly all actives have a fitted effect of over 50% in size; note: potency is the fitted concentration of half-maximal effect
Cytochrome P450 2C9 (Homo sapiens), sequence (P11712 whole entry, looked up): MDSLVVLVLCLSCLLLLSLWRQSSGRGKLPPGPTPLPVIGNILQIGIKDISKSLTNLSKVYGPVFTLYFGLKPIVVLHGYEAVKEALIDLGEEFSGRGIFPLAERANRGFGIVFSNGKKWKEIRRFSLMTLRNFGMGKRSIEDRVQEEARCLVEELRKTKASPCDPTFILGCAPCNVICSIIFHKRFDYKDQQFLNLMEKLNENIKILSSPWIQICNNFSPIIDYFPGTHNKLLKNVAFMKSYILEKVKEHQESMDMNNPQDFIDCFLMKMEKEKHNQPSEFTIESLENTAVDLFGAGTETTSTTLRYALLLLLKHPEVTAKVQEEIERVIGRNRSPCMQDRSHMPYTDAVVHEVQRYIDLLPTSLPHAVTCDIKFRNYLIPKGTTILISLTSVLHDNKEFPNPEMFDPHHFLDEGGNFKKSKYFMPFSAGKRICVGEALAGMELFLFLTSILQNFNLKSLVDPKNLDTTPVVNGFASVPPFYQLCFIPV
How it was run: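 CYP2C9 activity was measured with a P450-Glo proluciferin substrate. Enzyme–substrate mix was held with compound for 10 min at room temperature, then NADPH regeneration solution was added for 1 h at 37C. Luciferin product was read as luminescence.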

[13] = target: Cytochrome P450 1A2 (Homo sapiens) (UniProt P05177); assay: Cytochrome P450 Family 1 Subfamily A Member 2 (CYP1A2) small molecule antagonists: luciferase reporter qHTS assay (AID 1671199); note: nearly all actives have a fitted effect of over 50% in size; note: potency is the fitted concentration of half-maximal effect
Cytochrome P450 1A2 (Homo sapiens), sequence (P05177 whole entry, looked up): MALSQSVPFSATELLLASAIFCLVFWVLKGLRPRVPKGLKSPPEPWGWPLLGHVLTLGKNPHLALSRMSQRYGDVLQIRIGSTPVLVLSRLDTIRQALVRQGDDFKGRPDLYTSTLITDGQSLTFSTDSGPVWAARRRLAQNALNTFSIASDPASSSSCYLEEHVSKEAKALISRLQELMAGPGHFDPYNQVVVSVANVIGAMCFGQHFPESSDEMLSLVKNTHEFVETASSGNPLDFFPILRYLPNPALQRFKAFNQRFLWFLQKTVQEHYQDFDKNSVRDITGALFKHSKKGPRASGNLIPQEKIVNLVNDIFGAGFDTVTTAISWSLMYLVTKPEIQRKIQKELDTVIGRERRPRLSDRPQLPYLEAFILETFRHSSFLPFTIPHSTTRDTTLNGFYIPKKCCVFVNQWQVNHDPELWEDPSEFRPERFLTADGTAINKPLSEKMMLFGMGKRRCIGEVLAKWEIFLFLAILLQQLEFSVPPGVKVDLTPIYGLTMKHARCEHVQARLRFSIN
How it was run: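 Luminescence readout (relative luminescence units) after luciferin detection reagent, 20 min RT. Preceded by 1 h room-temperature CYP1A2 reaction with NADPH regeneration solution following 10 min compound preincubation with enzyme and proluciferin substrate. Furafylline positive control.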

[14] = target: Cytochrome P450 3A4 (Homo sapiens) (UniProt P08684); assay: Cytochrome P450 Family 3 Subfamily A Member 4 (CYP3A4) small molecule antagonists: luciferase reporter qHTS assay (AID 1671201); note: nearly all actives have a fitted effect of over 50% in size; note: potency is the fitted concentration of half-maximal effect
Cytochrome P450 3A4 (Homo sapiens), sequence (P08684 whole entry, looked up): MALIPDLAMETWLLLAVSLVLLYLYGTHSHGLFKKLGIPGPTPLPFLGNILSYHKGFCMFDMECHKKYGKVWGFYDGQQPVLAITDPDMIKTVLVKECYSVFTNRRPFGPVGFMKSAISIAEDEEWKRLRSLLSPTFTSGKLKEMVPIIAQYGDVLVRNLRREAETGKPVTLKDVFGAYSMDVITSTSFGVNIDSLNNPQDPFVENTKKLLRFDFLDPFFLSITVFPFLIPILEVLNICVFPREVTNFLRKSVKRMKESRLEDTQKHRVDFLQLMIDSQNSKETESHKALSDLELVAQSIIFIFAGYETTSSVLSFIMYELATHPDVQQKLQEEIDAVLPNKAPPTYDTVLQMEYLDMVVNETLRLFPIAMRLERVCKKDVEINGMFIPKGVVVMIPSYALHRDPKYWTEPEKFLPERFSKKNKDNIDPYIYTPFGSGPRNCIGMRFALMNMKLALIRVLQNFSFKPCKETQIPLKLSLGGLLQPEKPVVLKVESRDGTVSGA
How it was run: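 Luminescent readout (RLU) proportional to CYP3A4 activity, from luciferin generated off a proluciferin substrate. Enzyme–substrate mix plus compound 10 min at room temp, NADPH regeneration 1 h, detection reagent 20 min.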

[15] = target: Cytochrome P450 2D6 (Homo sapiens) (UniProt P10635); assay: Cytochrome P450 Family 2 Subfamily D Member 6 (CYP2D6) small molecule antagonists: luciferase reporter qHTS assay (AID 1671196); note: nearly all actives have a fitted effect of over 50% in size; note: potency is the fitted concentration of half-maximal effect
Cytochrome P450 2D6 (Homo sapiens), sequence (P10635 whole entry, looked up): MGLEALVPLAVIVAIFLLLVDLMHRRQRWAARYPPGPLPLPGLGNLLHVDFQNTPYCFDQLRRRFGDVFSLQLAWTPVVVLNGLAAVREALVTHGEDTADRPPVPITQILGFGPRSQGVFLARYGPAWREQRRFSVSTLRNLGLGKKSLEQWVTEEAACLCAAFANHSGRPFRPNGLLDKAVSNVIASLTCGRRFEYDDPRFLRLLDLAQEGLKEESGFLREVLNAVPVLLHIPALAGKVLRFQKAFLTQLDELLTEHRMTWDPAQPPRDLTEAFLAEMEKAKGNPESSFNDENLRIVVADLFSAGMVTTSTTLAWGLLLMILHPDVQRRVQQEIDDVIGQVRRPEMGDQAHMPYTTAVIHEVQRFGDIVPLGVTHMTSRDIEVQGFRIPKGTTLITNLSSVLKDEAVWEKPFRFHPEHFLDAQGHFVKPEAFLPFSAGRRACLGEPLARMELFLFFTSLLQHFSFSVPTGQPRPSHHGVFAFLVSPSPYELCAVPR
How it was run: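 Luminogenic proluciferin substrate, CYP2D6 enzyme; 10 min RT preincubation with compound, NADPH regeneration system added, 1 h RT. Stop/detection reagent, 20 min RT, luminescence read (RLU). Signal proportional to CYP activity.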

SMILES: CC(C)NCC(O)COc1cccc2[nH]ccc12 (stereo not drawn)
- Potency [1]: inactive
- Potency [2]: inactive
- Potency [3]: inactive
- outcome [4]: inactive
- Potency [5]: inactive
- Potency [6]: inactive

SMILES: CCOc1cc(NC(C)=O)ccc1C(=O)OC
- Potency [1]: inactive
- Potency [2]: inactive
- Potency [3]: inactive
- outcome [4]: inactive
- Potency [7]: inactive
- max activation [8]: -4.18%
- Potency [9]: inactive
- Potency [10]: inactive
- Potency [11]: inactive
- Potency [12]: inactive
- Potency [13]: 5.49 µM (active)
- Potency [6]: inactive
- Potency [14]: inactive

SMILES: O=C(O)Cc1ccc(Cl)cc1Cl
- Potency [1]: inactive
- Potency [2]: inactive
- Potency [3]: inactive
- outcome [4]: inactive
- Potency [15]: 31.7 µM (active)
- Potency [11]: inactive
- Potency [12]: inactive
- Potency [13]: inactive
- Potency [6]: inactive
- Potency [14]: inactive

SMILES: ClCCCl
- Potency [1]: inactive
- Potency [2]: inactive
- Potency [3]: inactive
- outcome [4]: inactive
- Potency [7]: inactive
- Potency [15]: inactive
- Potency [11]: inactive
- Potency [12]: inactive
- Potency [13]: inactive
- Potency [6]: inactive
- Potency [14]: inactive

SMILES: CCOC(=O)[C@H](CCc1ccccc1)N[C@@H](C)C(=O)N1C(=O)N(C)C[C@H]1C(=O)O
- Potency [1]: inactive
- Potency [2]: inactive
- Potency [3]: inactive
- outcome [4]: inactive
- Potency [7]: inactive
- max activation [8]: -1.3%
- Potency [9]: inactive
- Potency [10]: inactive
- Potency [11]: inactive
- Potency [12]: inactive
- Potency [13]: inactive
- Potency [6]: inactive
- Potency [14]: inactive

SMILES: CC1COc2ccccc2N1 (stereo not drawn)
- Potency [1]: inactive
- Potency [2]: inactive
- Potency [3]: inactive
- outcome [4]: inactive
- Potency [7]: inactive
- Potency [15]: inactive
- Potency [11]: 44.8 µM (active)
- Potency [13]: 31.7 µM (active)
- Potency [6]: inactive
- Potency [14]: inactive

SMILES: CC(C)OC(=O)CCCCC(=O)OC(C)C
- Potency [1]: inactive
- Potency [2]: inactive
- Potency [3]: inactive
- outcome [4]: inactive
- Potency [7]: inactive
- Potency [11]: inactive
- Potency [12]: inactive
- Potency [13]: inactive
- Potency [6]: inactive
- Potency [14]: inactive

SMILES: Cc1cccc2nccnc12
- Potency [1]: inactive
- Potency [2]: inactive
- Potency [3]: inactive
- outcome [4]: inactive
- Potency [5]: inactive
- Potency [11]: inactive
- Potency [13]: inactive
- Potency [6]: inactive

SMILES: CC(C)CC(C)CC(C)CC(C)COC(=O)c1ccccc1C(=O)OCC(C)CC(C)CC(C)CC(C)C (stereo not drawn)
- Potency [1]: inactive
- Potency [2]: inactive
- Potency [3]: inactive
- outcome [4]: inactive
- Potency [7]: inactive
- Potency [11]: 65.9 µM (active)
- Potency [12]: 58.7 µM (active)
- Potency [13]: 65.9 µM (active)
- Potency [6]: inactive

SMILES: CC(=O)/C=C/C1C(C)=CCC(C)C1(C)C (stereo not drawn)
- Potency [1]: inactive
- Potency [2]: inactive
- Potency [3]: inactive
- outcome [4]: inactive
- Potency [5]: inactive
- Potency [11]: 10 µM (active)
- Potency [6]: inactive
- Potency [14]: 25.2 µM (active)

SMILES: CC(=O)c1sc(C)nc1C
- Potency [1]: inactive
- Potency [2]: inactive
- Potency [3]: inactive
- outcome [4]: inactive
- Potency [7]: inactive
- Potency [15]: inactive
- Potency [11]: inactive
- Potency [12]: inactive
- Potency [13]: inactive
- Potency [6]: inactive
- Potency [14]: inactive

SMILES: BrCCCCCBr
- Potency [1]: inactive
- Potency [2]: inactive
- Potency [3]: inactive
- Potency [5]: inactive
- Potency [7]: inactive
- Potency [15]: inactive
- Potency [11]: inactive
- Potency [12]: inactive
- Potency [6]: inactive
- Potency [14]: inactive

SMILES: CCCCOC(=O)c1ccccc1
- Potency [1]: inactive
- Potency [2]: inactive
- Potency [3]: inactive
- Potency [7]: inactive
- Potency [15]: inactive
- Potency [12]: inactive
- Potency [6]: inactive
- Potency [14]: inactive

SMILES: CC(C)(C)OC(=O)c1ccc(O)cc1
- Potency [1]: inactive
- Potency [2]: inactive
- Potency [3]: inactive
- Potency [5]: inactive
- Potency [7]: 27.3 µM (active)
- Potency [11]: 63.3 µM (active)
- Potency [13]: 31.7 µM (active)
- Potency [6]: inactive
- Potency [14]: inactive

SMILES: COc1ccc(S(=O)(=O)N2c3ccc(Cl)cc3[C@@](O)(c3ccccc3Cl)[C@H]2C(=O)N2CCC[C@@H]2C(N)=O)cc1OC
- Potency [1]: inactive
- Potency [3]: inactive
- outcome [4]: inactive
- Potency [5]: inactive
- max activation [8]: 11.3%
- Potency [9]: inactive
- Potency [10]: 14.1 µM (active)
- Potency [15]: inactive
- Potency [11]: inactive
- Potency [12]: 17.4 µM (active)
- Potency [13]: inactive

SMILES: N#Cc1ccc(C(=O)O)cc1
- Potency [1]: inactive
- Potency [2]: inactive
- Potency [3]: inactive
- Potency [5]: inactive
- Potency [15]: 28.3 µM (active)
- Potency [12]: inactive
- Potency [6]: inactive
- Potency [14]: inactive

SMILES: CC(COC(C)(C)C)OCCCO (stereo not drawn)
- Potency [1]: inactive
- Potency [2]: inactive
- outcome [4]: inactive
- Potency [5]: inactive
- Potency [7]: inactive
- Potency [15]: 63.3 µM (active)
- Potency [12]: inactive
- Potency [13]: inactive
- Potency [6]: inactive
- Potency [14]: inactive

SMILES: CCO[Si](CCCS)(OCC)OCC
- Potency [1]: inactive
- Potency [2]: inactive
- Potency [3]: inactive
- Potency [5]: inactive
- Potency [7]: inactive
- Potency [11]: 35.6 µM (active)
- Potency [13]: inactive
- Potency [6]: inactive
- Potency [14]: 35.6 µM (active)

SMILES: CCOC(=O)c1ncn2c1CN(C)C(=O)c1cc(F)ccc1-2
- Potency [1]: inactive
- Potency [3]: inactive
- outcome [4]: inactive
- Potency [5]: inactive
- Potency [7]: inactive
- Potency [15]: inactive
- Potency [11]: inactive
- Potency [13]: inactive
- Potency [6]: inactive
- Potency [14]: inactive

SMILES: CC(=O)Nc1cccc(C)c1
- Potency [1]: inactive
- Potency [2]: inactive
- Potency [3]: inactive
- Potency [5]: inactive
- Potency [7]: inactive
- Potency [11]: 71.3 µM (active)
- Potency [12]: inactive
- Potency [6]: inactive
- Potency [14]: inactive
